Each structure is given as a SMILES string. Hit rate of the full screen: of about 220,000 compounds, about 2,000 (0.91%) were called active. Inconclusive results (about 2%) are left out. These entries were drawn from the full list. Results with a measured potency or affinity are listed apart. A number with no mark means an inactive call. Rule as the data show it: inconclusive = inhibition above about 80% without an active follow-up result; inactive = below that; test concentration not stated here.

The test can be described thus: M. tuberculosis H37Rv growth inhibitors, H37Rv strain (AID 1626).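 Also: bacteria incubated seven days before Alamar blue readout; 0% = bacteria only wells and 100% = bacteria with antibiotic wells.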 As to conditions: active compounds read high, concentration not given here.
Consider `CC(N=C1NC(C)(C)Cc2ccccc21)C(=O)O` (stereo unspecified), for which the inhibition – broadly, the relative decrease from the control value, in per cent – is -3.94%.
For `Cn1c(Cn2c(=O)sc3ccccc32)nnc1SCC(=O)NC1CCCC1` the value was -8.44%; for `Cc1cc(C)n(C(=O)c2ccccc2[N+](=O)[O-])n1`, 6.43%.
For `Cc1cc(C)n(C(=O)c2ccc([N+](=O)[O-])cc2N)n1` the value was -10.3%.
Turning to `CC1C=CCC2C(=O)N(c3ccc(Cl)cc3O)C(=O)C12` (stereo unspecified), the inhibition is 10.7%.
Regarding `Cc1ccc2nc(/N=C(\N)NC(=O)N3c4ccccc4Sc4ccccc43)nc(C)c2c1`, the inhibition was 94.5%.
In the case of `COc1ccc2nc(/N=C(\N)NC(=O)C(C)(C)C)nc(C)c2c1` it was 14.9%; in that of `COc1ccc(CN(CC2CCC(C(=O)O)CC2)C(=S)Nc2cc(C)ccc2C)cc1` (stereo unspecified), 4.91%; in that of `O=C(NC1CSC/C1=N\O)c1ccccc1` (stereo unspecified), -2.37%.
As for `COc1ccc(/C=C/C(=O)c2ccc(Cl)cc2)c(OC)c1`, the inhibition was 7.24%.
For the molecule `O=C(/C=C/c1ccccc1Cl)c1ccc(O)cc1`, the inhibition is 36.8%.
In the case of `COc1ccccc1/C=C/C(=O)c1ccccc1` it was 5.69%.
For `COc1ccccc1/C=C/C(=O)c1ccc(Cl)cc1` the value was 19.9%; for `Cc1nc2nc(SCC(=O)C(C)(C)C)[nH]c2cc1Br`, -3.7%.
For the molecule `CC(C)(C)c1cc(NC(=O)c2cccc([N+](=O)[O-])c2)no1`, the inhibition was 4.63%.
For `CC1(c2nnc(-c3ccccc3)o2)CC(c2ccc(F)cc2)=NO1` (stereo unspecified) the value was -2.41%.
As to `CCOC(=O)c1ccc(N=c2sc(C(=O)OC)cc(=O)n2-c2ccc(C(=O)OCC)cc2)cc1`, the inhibition was 63.5%.
In the case of `COC(=O)c1ccc(N=c2sc(C(=O)OC)cc(=O)n2C)cc1` it was 7.67%; in that of `COc1c(F)c(F)c(C(=O)O)c(Nc2cc(C)cc(C)c2)c1F`, -9.39%.
Take `O=c1cc(-c2ccccc2F)oc2ccccc12`: the inhibition is -6.27%.
In the case of `O=c1cc(-c2ccc(F)cc2)oc2ccccc12` it was -4.83%.
In the case of `N#Cc1cccc(NC(=O)CC2CCCCC2)c1` it was 1.61%.
In the case of `Cc1ccc(N2C(=O)NC(=O)/C(=C\c3ccc(N4CCOCC4)cc3)C2=O)cc1` it was -2.37%; in that of `CS(=O)(=O)N1CCn2c1nc1ccccc12`, -12.2%.
As for `CC1=C(C#N)C(c2cccnc2)C2=C(CC(c3ccc(Cl)cc3)CC2=O)N1` (stereo unspecified), the inhibition is 5.84%.
In the case of `COc1ccc(C2C(C#N)=C(C)NC3=C2C(=O)CC(C)(C)C3)cc1` (stereo unspecified) it was 6.62%; in that of `COC(=O)C1=C(C(=O)OC)[C@@H]2N(Cc3ccccc3)c3ccccc3[C@@]23C[C@@H](C(=O)OC)N(C(=O)NC2CCCCC2)C3=N1`, -1.86%.
On to `CC(=O)c1ccc(NC(=O)C2CC(=O)N(Cc3ccccc3)C2)cc1` (stereo unspecified), for which the inhibition was -1.96%.
`CCOc1nc(-c2ccc(Cl)cc2)nc2ccccc12`: the inhibition was -0.59%.
In the case of `CC(=O)N(c1ccc(Cl)cc1)c1c[nH]c2ccccc12` it was -5.95%; in that of `O=C(N(c1ccccc1)c1ccccc1)N(c1ccccc1)c1ccccc1`, -4.02%; in that of `O=C(CCl)N(Cc1ccccc1)c1ccccc1`, 77.7%.
Take `O=C(CCl)N(c1ccc(Cl)cc1)c1c[nH]c2ccccc12`: the inhibition was 75.3%.
With `CCn1cc(-c2cc(C(F)(F)F)n3nc(C(=O)O)cc3n2)c(C)n1`, the inhibition is -10.8%.
In the case of `COc1ccc(C)cc1NC(=O)C1CCCCC1C(=O)O` (stereo unspecified) it was -8.21%; in that of `CCOC(=O)C(NCc1ccc(F)cc1)(NC(=O)c1ccccc1)C(F)(F)F` (stereo unspecified), -7.14%; in that of `Cc1nn(-c2ccccc2)c2[nH]c(=O)c(CNCc3ccc4c(c3)OCO4)cc12`, -1.83%.
For `CCOc1cccc(NCc2cc3c(C(C)(C)C)nn(-c4ccccc4)c3[nH]c2=O)c1` the value was 70.7%.
As for `CCc1ccc(NCc2cc3c(C)nn(-c4ccccc4)c3[nH]c2=O)cc1`, the inhibition was 26%.
In the case of `Cc1nn(-c2ccccc2)c2[nH]c(=O)c(CNCCN3CCOCC3)cc12` it was 3.32%; in that of `COc1cccc(NCc2cc3c(C(C)(C)C)nn(-c4ccccc4)c3[nH]c2=O)c1`, -5.67%; in that of `CC(C)(C)c1nn(-c2ccccc2)c2[nH]c(=O)c(CNc3ccc4c(c3)OCCO4)cc12`, 4.42%.
With `Cn1c(O)c(N=NC(=O)c2ccccc2O)c2ccccc21`, the inhibition is -0.85%.
On to `Cc1cc(C2(c3ccc(O)c(C)c3)OC(=O)c3ccccc32)ccc1O`, for which the inhibition is -1.73%.
For `CC/C(C)=C1\SC(N2CCOCC2)=NC1=O` the value was 1.74%; for `Cc1cc(C)nc(N2CCC(C(=O)NCc3ccccc3F)CC2)n1`, -8.28%.
As to `CC(=O)Nc1ccn(-c2ccccc2)n1`, the inhibition was 0.92%.
`O=C(Nc1ccn(-c2ccccc2)n1)c1ccccc1Br`: the inhibition is 1.33%.
Take `CC(C)(C)C1CCc2sc(-c3nnc(CCl)o3)cc2C1` (stereo unspecified): the inhibition was 43.6%.
In the case of `COc1cc2[nH]c(=O)n3nc(-c4ccccc4)nc3c2cc1OC` it was -2.98%.
In the case of `Cc1nc(N)nc(Cl)c1Cc1ccc(Cl)cc1` it was 3.47%.
For `Cc1nc2ccc(Cl)cc2nc1C` the value was -12.2%.
Take `COC(=O)/C(C#N)=C/c1c[nH]c2ccccc12`: the inhibition is 7.57%.
As to `CCCCn1c(=O)c(C(=O)Nc2ccccc2)c(O)c2ccccc21`, the inhibition is -1.05%.
Take `CCCCCCn1c(=O)c(C(=O)Nc2c(C)n(C)n(-c3ccccc3)c2=O)c(O)c2ccccc21`: the inhibition is -5.05%.
For `CCCCn1c(=O)c(C(=O)Nc2ccsc2C(=O)OC)c(O)c2ccccc21` the value was 1.97%; for `CCCCCn1c(=O)c(C(=O)Nc2ccccc2S(N)(=O)=O)c(O)c2ccccc21`, 6.87%.
On to `CCN(CC)S(=O)(=O)c1cc(C(=O)OCC(=O)NC(=O)c2cccn2C)ccc1C`, for which the inhibition is -5.23%.
With `O=C(CCNc1ccc(F)cc1)c1cc2ccccc2o1`, the inhibition was -9.46%.
As for `Cn1cc(Br)c(C(=O)NNC(=O)c2ccc(Br)cc2)n1`, the inhibition was 6.79%.
In the case of `CCN(CC)c1ccc2c(c1)C(=O)N(C)C2=O` it was 7.2%; in that of `CCN(CC)c1ccc(NC(=O)CCCCCN2C(=O)c3ccccc3C2=O)cc1`, -10.5%.
`O=C(Nc1ccc2oc(-c3ccccc3Cl)nc2c1)c1cncc(Br)c1`: the inhibition was -3.07%.
Regarding `CN(C)/C=N/c1nc(-c2ccc3c(c2)OCO3)cs1`, the inhibition was -11.6%.
For `Brc1ccc(-c2csc(/N=C/N3CCCC3)n2)cc1` the value was 64.4%; for `COc1ccc(CNC(=O)C2C3C=CC4(CN(Cc5cccnc5)C(=O)C24)O3)cc1` (stereo unspecified), -7.2%; for `COc1ccc(NC(=O)C(=O)N/N=C(\C)CC(=O)Nc2ccccn2)c(OC)c1`, -16.2%.
Turning to `NS(=O)(=O)c1ccc(NC(=O)CCC2CCCCC2)cc1`, the inhibition is -3.12%.
In the case of `CC1CCN(C(=O)CCc2ccc(Oc3cc([N+](=O)[O-])cc([N+](=O)[O-])c3)cc2)CC1`, the inhibition was 71.9%.
In the case of `O=C(CCc1ccc(Oc2cc([N+](=O)[O-])cc([N+](=O)[O-])c2)cc1)N1CCCCC1`, the inhibition is 3.78%.
On to `CC1(C)S/C(=N/N=C/c2ccco2)NC1=O`, for which the inhibition is 3.45%.
In the case of `CCOc1ccc(-n2c(N)c(C(=O)N3CCN(C)CC3)sc2=S)cc1` it was 2.86%; in that of `CN(C)S(=O)(=O)N1CCN(c2ccc([N+](=O)[O-])c(N3CCOCC3)c2)CC1`, 6.14%.
In the case of `Cc1c(O)ccc(-c2n[nH]c(C(=O)O)c2-c2nc3ccccc3s2)c1O`, the inhibition was -16.8%.
In the case of `O=C(CC(Sc1n[nH]c(-c2ccccc2)n1)c1ccccc1)NCc1ccccc1` (stereo unspecified), the inhibition is -4.33%.
For `O=C(NCc1c(F)cccc1F)c1cc(COc2c(F)cccc2F)on1` the value was 4.13%.
For `COC(=O)OCC12CCC(O1)C1(C)C(=O)OCC21` (stereo unspecified) the value was 2.41%; for `COC(/C=C/Nc1ccc(Br)cc1)=C(C#N)C#N`, -3.61%; for `CC1CCN(CCC(=O)NN)CC1`, 1.23%.
For `CCOC(=O)/C(C#N)=N/Nc1ccccc1OC`, the inhibition is 12.6%.
`Nc1nc(Cl)cc(N2CCC(c3cc(-c4ccc(Cl)cc4Cl)n[nH]3)CC2)n1`: the inhibition is 8.57%.
For `COc1ccc(-c2cc(C3CCN(c4cc(Cl)nc(N)n4)CC3)[nH]n2)cc1`, the inhibition is 4.7%.
As to `O=c1c2c3c(sc2nc2n1N=C(c1cccs1)CS2)CCCC3`, the inhibition is 3.06%.
Regarding `CC(=O)Nc1ccc(S(=O)(=O)N2CCN(CCN3CCOCC3)CC2)cc1Cl`, the inhibition is -2.42%.
On to `O=C(CCc1ccccc1)Nc1nc2c(F)cc(F)cc2s1`, for which the inhibition is 12.2%.
In the case of `O=C(Nc1nc2ccc(F)cc2s1)c1cccs1` it was -2.98%; in that of `O=C(NNc1nc2c(F)cc(F)cc2s1)c1ccccc1`, 6.46%; in that of `Cc1onc(-c2ccccc2)c1C(=O)Nc1nc(-c2cc(F)ccc2F)cs1`, -3.02%.
In the case of `O=C(Nc1nc(-c2cc(F)ccc2F)cs1)C1=NN(c2ccccc2)C(=O)CC1` it was 8.23%.
Turning to `O=C(Nc1nc2ccccc2s1)c1ccc(F)cc1`, the inhibition was 2.23%.
In the case of `S=C(NCC1CCCO1)Nc1ccccc1Cl` (stereo unspecified) it was -6.63%; in that of `CC(C)(C)C(O)(CC#CCN1CCCC1)c1ccccc1` (stereo unspecified), -4.05%.
Take `O=C(NCC1OCCc2ccccc21)C1COc2ccccc2O1` (stereo unspecified): the inhibition is 9.06%.
As to `Cc1cccc(NC(=O)C2(c3cccs3)CCOCC2)n1`, the inhibition was -3.03%.
In the case of `CCn1c(=O)cc(N2CCN(C(=O)c3ccco3)CC2)[nH]c1=O` it was 11.9%; in that of `O=C(COC(=O)C1CC1)Nc1ccc2[nH]c(=O)[nH]c2c1`, 1.3%.

The values are drawn from PubChem BioAssay AID1626 (SRMLSC, 2009).
